Compounds with a hit are over-represented: about 10% of the library has one in this group of screens.
Sfp inh = inhibitors of Bacillus subtilis Sfp phosphopantetheinyl transferase; Q9F4F7; Biochemical Sfp PPTase activity, qHTS; Potency, µM, for the others: largest response in the series, negative = inhibition, usual class: inhibitors; 310,000 tested, 3.5% active;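 further: the enzyme is Sfp with the accession as filed and its product quenches rhodamine fluorescence; potency means the concentration at half of the fitted maximal effect; 0% = enzyme reaction without inhibitor and -100% = no enzyme wells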
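Fluorescence-quenching assay: 15 nM Sfp-PPTase preincubated 15 min at room temperature with compound, then 5 uM rhodamine-CoA and 12.5 uM BHQ-2-labelled YbbR peptide added. Fluorescence (ex 525/em 598 nm) read at start and after 30 min; difference gives rate.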
PLK1 PBD inh = blocks phosphopeptide binding to human PLK1 polo-box domain; 360,000 tested, 2.8% active; P53350; Plk1 PBD binding of FITC phosphopeptide, fluorescence polarization; Potency, µM, without a hit: max response, negative = inhibition, most hits filed as inhibitors; further: potency means the concentration at half of the fitted maximal effect; series mostly up to about 57 µM; nearly all actives have a fitted effect of over 65% in size
CCT modulator = modulators of cytosolic chaperonin (CCT/TRiC) activity; activity change, % (concentration not given with the values), hits read low; 360,000 tested, 0.3% active; AID 651819; purified chaperonin ATPase assay, HTRF ADP detection, 30 min; in the data active means activity change below about -30%
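First, chaperonin was dispensed at 40 nM or 20 nM final depending on batch activity. Next, compounds were pinned at 76 uM and ATP added at 10 uM. After 30 min at 37 °C, ADP detection reagents ran 30 min at ambient temperature.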
Mm-Cpn inhibitor = M. maripaludis TRiC chaperonin inhibition; Potency, µM (doses to about 76.9 µM), for the others: at the highest dose activity, negative = inhibition, usual class: inhibitors; 330,000 tested, 0.031% active; purified Mm-Cpn ATPase, ADP Transcreener TR-FRET; further: potency means the concentration at half of the fitted maximal effect; nearly all actives have a fitted effect of over 80% in size
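ATPase read-out: TR-FRET ADP immunoassay (anti-ADP Eu cryptate vs ADP-d2), ex 320 nm, em 590/665 nm; signal drops as ADP forms. Enzyme 25 nM, ATP 10 uM, 30 min at 37°C after 10 min compound preincubation.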
VDR inh = blocks the human vitamin D receptor; 400,000 tested, 0.93% active; P11473; AID 504847; VDR-SRC2-3 peptide fluorescence polarization, 2 h; Potency, µM, inactives show max response, negative = inhibition, most hits filed as inhibitors; further: potency means the concentration at half of the fitted maximal effect
Target sequence (P11473 whole entry, looked up): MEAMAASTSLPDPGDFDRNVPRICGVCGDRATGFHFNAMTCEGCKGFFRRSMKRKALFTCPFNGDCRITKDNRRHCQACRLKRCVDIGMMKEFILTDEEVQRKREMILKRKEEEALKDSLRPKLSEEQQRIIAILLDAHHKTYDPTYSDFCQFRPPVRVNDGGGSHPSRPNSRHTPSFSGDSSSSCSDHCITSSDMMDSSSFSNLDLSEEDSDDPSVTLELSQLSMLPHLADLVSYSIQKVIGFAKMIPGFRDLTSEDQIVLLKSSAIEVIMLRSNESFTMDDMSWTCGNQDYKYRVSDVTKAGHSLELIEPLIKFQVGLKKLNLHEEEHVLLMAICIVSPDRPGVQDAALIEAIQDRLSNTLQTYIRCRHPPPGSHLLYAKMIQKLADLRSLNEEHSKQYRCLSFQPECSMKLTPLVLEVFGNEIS
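The screen uses fluorescence polarization to detect compounds that interfere with recruitment of the SRC2-3 coactivator peptide to VDR; plates are read after 2 h at room temperature.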
G9a block = blocks human histone lysine methyltransferase G9a. 350,000 tested, 8.8% active. Q96KQ7. G9a H3K9 monomethylation, AlphaScreen, 2 h. Potency, µM (highest dose often 102 µM), for the others: at the top dose activity, negative = inhibition, usual class: inhibitors; further: potency means the concentration at half of the fitted maximal effect; nearly all actives have a fitted effect of over 75% in size
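AlphaScreen read-out: biotin-H3K9 peptide (500 nM) methylation by 20 nM enzyme with 20 uM SAM, 2 h at room temperature after 15 min compound preincubation; anti-monomethyl H3K9 antibody plus donor/acceptor beads, 10 min dark.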
Starred values were filed as active, the others as inactive; [ ] = another dose, or the depositor's remark. Unless noted, the call rests on the fitted dose curve; in most records, active means well fitted curve in the direction sought with a large enough effect; inconclusive means small, poorly fitted or top-dose-only effect, or another doubt; inactive means no such curve, though single readings can be large; an effect the other way counts as inactive or inconclusive. Unless noted, on the % scale 0 is the no-effect control and ±100 the full control effect.

How did C#CCOCCOCCOCCNc1nc(N2CCN(C(=O)[C@H](CCC(=O)O)n3cc(C(N)CO)nn3)CC2)nc(N2CCN(C(=O)[C@H](CCC(=O)O)n3cc(C(N)CC(C)C)nn3)CC2)n1 (some centres not stated) do in these assays?
Sfp inh: 89µM*; Mm-Cpn inhibitor: 3%; G9a block: inconclusive

How did COc1ccc(CC(=O)NNC(=O)c2cnccn2)cc1 do in these assays?
Sfp inh: 56µM*; PLK1 PBD inh: -5%; CCT modulator: 0; Mm-Cpn inhibitor: -1%; VDR inh: 1%; G9a block: 7.9µM*

Results for CCC1OC(=O)C[C@H](O)C(C)[C@@H](O[C@@H]2OC(C)C(O)C(N(C)C)C2O)C(CCN2CC(C)CC(C)C2)CC(C)C(=O)/C=C/C(C)=C\[C@@H]1COC1OC(C)C(O)C(OC)C1OC (some centres not stated) ?
Sfp inh: 15%; VDR inh: 6%; G9a block: -48%[2.33 µM]

Results for CCOC(=O)C1CCCN(C2=NC(=O)/C(=C/c3ccc(OC)c(OC)c3)S2)C1 (configuration not stated) ?
Sfp inh: 7%; PLK1 PBD inh: -21%; CCT modulator: 0; Mm-Cpn inhibitor: -1%; VDR inh: 8%; G9a block: 13%

Results for Cn1nc(C(F)(F)F)c(/C=N/OC(=O)c2ccccc2)c1Cl ?
Sfp inh: 15%; PLK1 PBD inh: 1%; CCT modulator: -2; Mm-Cpn inhibitor: 0%; VDR inh: 6%; G9a block: 3%

What do the screens show for `CCc1ccc(S(=O)(=O)Nc2cccc(-c3ccc(N4CCC(C)CC4)nn3)c2)s1`?
VDR inh: 9%; G9a block: 1%[59 µM]

Results for O=C(c1cccc(N2C(=O)C3C4C=CC(C4)C3C2=O)c1)N1CCCCCC1 (configuration not stated) ?
Sfp inh: 18%; PLK1 PBD inh: -5%; CCT modulator: -2; Mm-Cpn inhibitor: 2%; VDR inh: -1%; G9a block: 1.3µM*

How did CC(=O)Nc1cccc(C(=O)OCC(=O)Nc2c(C)nn(-c3ccccc3)c2C)c1 do in these assays?
PLK1 PBD inh: -2%; CCT modulator: -3; Mm-Cpn inhibitor: 1%; VDR inh: 9%; G9a block: 40µM*

What do the screens show for `CC(=O)N1CCC(N(Cc2ccco2)C(=O)Nc2cccc(C)c2)CC1`?
VDR inh: 6%; G9a block: 7%[59 µM]

What do the screens show for `Cc1[nH]n(-c2ccc(F)cc2)c(=O)c1/C=N/c1sc2c(c1C#N)CCCC2`?
Sfp inh: 8%; PLK1 PBD inh: inconclusive; CCT modulator: 0; Mm-Cpn inhibitor: -1%; VDR inh: 4%; G9a block: inconclusive

How did COc1cc(/C=N/NC(=Nc2ccc(C)cc2)c2nc3ccccc3s2)ccc1O do in these assays?
Sfp inh: -15%; PLK1 PBD inh: -3%; CCT modulator: -3; Mm-Cpn inhibitor: -3%; VDR inh: 19%; G9a block: 14µM*

How did O=S(=O)(NCCc1csc2nc(-c3ccc(Cl)cc3)nn12)c1ccc(Oc2ccccc2)cc1 do in these assays?
VDR inh: 7%; G9a block: -5%[59 µM]

Results for CCOc1ccc(C(=O)Nc2ccc3nc(SCC(=O)N4CCc5ccccc54)sc3c2)cc1 ?
VDR inh: -2%; G9a block: -4%[59 µM]

Results for NCCNc1cccc2ccccc12 ?
Sfp inh: 71µM*; VDR inh: 50µM*; G9a block: inconclusive

What do the screens show for `COc1ccccc1NS(=O)(=O)c1ccc(Cl)c(NC(=O)C(C)N2C(=O)c3ccccc3C2=O)c1` (configuration not stated)?
Sfp inh: inconclusive; PLK1 PBD inh: -5%; CCT modulator: -12; Mm-Cpn inhibitor: 2%; VDR inh: -2%; G9a block: 50µM*

Source: PubChem BioAssay (National Center for Advancing Translational Sciences (NCATS))
